# According to PubChem BioAssay (NCI):
# Compounds without any hit were thinned out: in the full panel of roughly 79,000, 15% have a hit. Unmarked numbers belong to inactive results. Calls of active or inactive are those of the source. No stated cut-off is given here; in the data, active means growth inhibition above about 70%; inactive means the rest.
# Experiments:
# [1] = NCI Yeast Anticancer Drug Screen. Data for the rad52 strain (AID 147);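 further: 0% = growth of vehicle-treated control cultures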; conditions: S. cerevisiae rad52 mutant growth inhibition, stronger effect = higher value
# In short: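 Growth of repair-deficient yeast cells was compared between compound-treated and vehicle-treated cultures to give percent inhibition.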
# [2] = NCI Yeast Anticancer Drug Screen. Data for the wt1 strain (AID 149);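 further: 0% = growth of vehicle-treated wt1 cultures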; conditions: S. cerevisiae wt1 strain (SPY 50644) growth inhibition, stronger effect = higher value
# In short: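 Compounds are added to wt1 yeast cultures. Growth is then measured. Inhibition is expressed relative to vehicle-treated controls.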
# [3] = NCI Yeast Anticancer Drug Screen. Data for the rad50EPP+ strain (AID 151);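 further: 0% = growth of vehicle-treated control cultures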; conditions: S. cerevisiae rad50 mutant strain, stronger effect = higher value
# In short: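 Measured: growth inhibition of rad50EPP+ yeast. Reference: vehicle-treated controls. Screen uses strains with defined genetic alterations in DNA damage repair or cell cycle control.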
# [4] = NCI Yeast Anticancer Drug Screen. Data for the mgt1 strain (AID 153); conditions: S. cerevisiae mgt1 mutant growth inhibition, stronger effect = higher value
# In short: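 Compounds were applied to mgt1 mutant yeast, and growth was then compared against vehicle-treated control cultures to give percent inhibition.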
# [5] = NCI Yeast Anticancer Drug Screen. Data for the rad50 strain (AID 155);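 further: 0% = growth of vehicle-only cultures of the same strain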; conditions: S. cerevisiae rad50 strain growth inhibition, stronger effect = higher value
# In short: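 Inhibition values express reduced yeast growth in compound-treated cultures relative to vehicle-treated controls.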
# [6] = NCI Yeast Anticancer Drug Screen. Data for the mec2-1 strain (AID 157); conditions: S. cerevisiae mec2-1 strain, stronger effect = higher value
# In short: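 Compounds were applied to mec2-1 yeast cells. Their growth was then compared with that of vehicle-treated cultures to give growth inhibition.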
# [7] = NCI Yeast Anticancer Drug Screen. Data for the rad14 strain (AID 159);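 further: 0% = growth of vehicle-treated control cultures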; conditions: S. cerevisiae rad14 strain growth inhibition, stronger effect = higher value
# In short: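 A mutant yeast strain defective in DNA damage repair is treated with compound; inhibition of its growth is scored against untreated, vehicle-exposed cultures.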
# [8] = NCI Yeast Anticancer Drug Screen. Data for the sgs1 mgt1 strain (AID 161);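 further: 0% = growth of cultures given vehicle only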; conditions: S. cerevisiae sgs1 mgt1 strain, stronger effect = higher value
# In short: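 Percent growth inhibition was derived by comparing compound-exposed mutant yeast with vehicle-exposed cultures. The strain carries alterations in DNA damage repair.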
# [9] = NCI Yeast Anticancer Drug Screen. Data for the CLN2oe strain (AID 163);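 further: 0% = growth of vehicle-only control cultures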; conditions: S. cerevisiae CLN2oe strain, stronger effect = higher value
# In short: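 Cells of an engineered yeast line with disturbed cell-cycle regulation are treated with compound. Inhibition of growth is then calculated relative to the vehicle-treated reference.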
# [10] = NCI Yeast Anticancer Drug Screen. Data for the cln2 rad14 strain (AID 165);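 further: 0% = growth equal to vehicle treated cultures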; conditions: S. cerevisiae cln2 rad14 strain, stronger effect = higher value
# In short: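 Strain: cln2 rad14 yeast, altered in cell cycle control and DNA damage repair. Read-out: growth inhibition vs vehicle.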
# [11] = NCI Yeast Anticancer Drug Screen. Data for the bub3 strain (AID 167); conditions: S. cerevisiae bub3 mutant strain, stronger effect = higher value
# In short: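 Steps: expose the mutant yeast strain to compound; grow alongside vehicle-treated cultures; measure growth; express inhibition against the vehicle cultures.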
# [12] = NCI Yeast Anticancer Drug Screen. Data for the wt2 strain (AID 169);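 further: 0% = growth of vehicle-treated yeast cultures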; conditions: S. cerevisiae wt2 strain growth inhibition, stronger effect = higher value
# In short: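 Growth of compound-treated yeast is measured and expressed as inhibition relative to vehicle-only controls.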
# [13] = NCI Yeast Anticancer Drug Screen. Data for the mlh1 strain (AID 171);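 further: 0% = growth of vehicle-treated control cultures of the same strain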; conditions: S. cerevisiae mlh1 strain growth inhibition, stronger effect = higher value
# In short: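 Test agents were incubated with yeast bearing a defined DNA damage repair or cell cycle control alteration; values are growth inhibition normalised to vehicle-treated cultures.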
# [14] = NCI Yeast Anticancer Drug Screen. Data for the sgs1 strain (AID 173);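 further: 0% = growth of vehicle-only control cultures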; conditions: S. cerevisiae sgs1 mutant, stronger effect = higher value
# In short: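 Strain with an altered DNA repair or cell cycle pathway exposed to compound. Growth then measured. Value = inhibition versus vehicle control.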
# [15] = NCI Yeast Anticancer Drug Screen. Data for the mlh1 rad18 strain (AID 175); conditions: S. cerevisiae mlh1 rad18 strain growth inhibition, stronger effect = higher value
# In short: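 A repair-deficient yeast strain is exposed to test compound, and growth is scored relative to vehicle-treated controls.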
# [16] = NCI Yeast Anticancer Drug Screen. Data for the rad18 strain (AID 177); conditions: S. cerevisiae rad18 mutant growth inhibition, stronger effect = higher value
# In short: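 DNA-repair-defective yeast; compound treatment; growth inhibition scored against vehicle.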
# [17] = at 5.0 µM (retest, dose inferred, filed as 0.5)
# [18] = at 50.0 µM (retest, dose inferred, filed as 5.0)
compound,measurement,setting,value
NNC(=O)CCc1cc2ccccc2c2ccccc12,growth inhibition,[1]; at 1.2 µM,-15%
same,growth inhibition,[1]; at 3.7 µM,-10%
same,growth inhibition,[1]; at 11.0 µM,-5%
same,growth inhibition,[1]; at 33.0 µM,26%
same,growth inhibition,[1]; at 100.0 µM,99% (active)
same,growth inhibition,[2]; at 1.2 µM,3%
same,growth inhibition,[2]; at 3.7 µM,2%
same,growth inhibition,[2]; at 11.0 µM,9%
same,growth inhibition,[2]; at 33.0 µM,4%
same,growth inhibition,[2]; at 100.0 µM,99% (active)
same,growth inhibition,[3]; at 1.2 µM,-8%
same,growth inhibition,[3]; at 3.7 µM,-21%
same,growth inhibition,[3]; at 11.0 µM,-16%
same,growth inhibition,[3]; at 33.0 µM,28%
same,growth inhibition,[3]; at 100.0 µM,50%
same,growth inhibition,[4]; at 1.2 µM,-3%
same,growth inhibition,[4]; at 3.7 µM,-8%
same,growth inhibition,[4]; at 11.0 µM,-2%
same,growth inhibition,[4]; at 33.0 µM,1%
same,growth inhibition,[4]; at 100.0 µM,99% (active)
same,growth inhibition,[5]; at 1.2 µM,-13%
same,growth inhibition,[5]; at 3.7 µM,-16%
same,growth inhibition,[5]; [17],19%
same,growth inhibition,[5]; at 11.0 µM,-12%
same,growth inhibition,[5]; at 33.0 µM,38%
same,growth inhibition,[5]; [18],99% (active)
same,growth inhibition,[5]; at 50.0 µM,97.9% (active)
same,growth inhibition,[5]; at 100.0 µM,99% (active)
same,growth inhibition,[6]; at 1.2 µM,-2%
same,growth inhibition,[6]; at 3.7 µM,-2%
same,growth inhibition,[6]; [17],12%
same,growth inhibition,[6]; at 11.0 µM,-2%
same,growth inhibition,[6]; at 33.0 µM,-2%
same,growth inhibition,[6]; [18],99% (active)
same,growth inhibition,[6]; at 50.0 µM,98.8% (active)
same,growth inhibition,[6]; at 100.0 µM,99% (active)
same,growth inhibition,[7]; at 1.2 µM,-2%
same,growth inhibition,[7]; at 3.7 µM,-1%
same,growth inhibition,[7]; at 11.0 µM,23%
same,growth inhibition,[7]; at 33.0 µM,31%
same,growth inhibition,[7]; at 100.0 µM,99% (active)
same,growth inhibition,[8]; [17],28%
same,growth inhibition,[8]; [18],98% (active)
same,growth inhibition,[8]; at 50.0 µM,98.5% (active)
same,growth inhibition,[9]; at 1.2 µM,-9%
same,growth inhibition,[9]; at 3.7 µM,-7%
same,growth inhibition,[9]; at 11.0 µM,-12%
same,growth inhibition,[9]; at 33.0 µM,-2%
same,growth inhibition,[9]; at 100.0 µM,99% (active)
same,growth inhibition,[10]; [17],11%
same,growth inhibition,[10]; [18],98% (active)
same,growth inhibition,[10]; at 50.0 µM,98% (active)
same,growth inhibition,[11]; at 1.2 µM,-7%
same,growth inhibition,[11]; at 3.7 µM,-8%
same,growth inhibition,[11]; [17],50%
same,growth inhibition,[11]; at 11.0 µM,-9%
same,growth inhibition,[11]; at 33.0 µM,18%
same,growth inhibition,[11]; [18],98% (active)
same,growth inhibition,[11]; at 50.0 µM,98.8% (active)
same,growth inhibition,[11]; at 100.0 µM,99% (active)
same,growth inhibition,[12]; at 1.2 µM,-8%
same,growth inhibition,[12]; at 3.7 µM,1%
same,growth inhibition,[12]; at 11.0 µM,18%
same,growth inhibition,[12]; at 33.0 µM,53%
same,growth inhibition,[12]; at 100.0 µM,100% (active)
same,growth inhibition,[13]; at 1.2 µM,-13%
same,growth inhibition,[13]; at 3.7 µM,-6%
same,growth inhibition,[13]; at 11.0 µM,-3%
same,growth inhibition,[13]; at 33.0 µM,38%
same,growth inhibition,[13]; at 100.0 µM,99% (active)
same,growth inhibition,[14]; at 1.2 µM,-20%
same,growth inhibition,[14]; at 3.7 µM,-8%
same,growth inhibition,[14]; at 11.0 µM,9%
same,growth inhibition,[14]; at 33.0 µM,43%
same,growth inhibition,[14]; at 100.0 µM,99% (active)
same,growth inhibition,[15]; [17],45%
same,growth inhibition,[15]; [18],98% (active)
same,growth inhibition,[15]; at 50.0 µM,98.5% (active)
same,growth inhibition,[16]; at 1.2 µM,-6%
same,growth inhibition,[16]; at 3.7 µM,-5%
same,growth inhibition,[16]; at 11.0 µM,0%
same,growth inhibition,[16]; at 33.0 µM,30%
same,growth inhibition,[16]; at 100.0 µM,99% (active)
CCc1ccc2c(c1)N(CC(C)CN(C)C)c1ccccc1S2 (stereo unspecified),growth inhibition,[1]; at 1.2 µM,-5%
same,growth inhibition,[1]; at 3.7 µM,-8%
same,growth inhibition,[1]; at 11.0 µM,-9%
same,growth inhibition,[1]; at 33.0 µM,-1%
same,growth inhibition,[1]; at 100.0 µM,69%
same,growth inhibition,[2]; at 1.2 µM,-2%
same,growth inhibition,[2]; at 3.7 µM,-4%
same,growth inhibition,[2]; at 11.0 µM,-6%
same,growth inhibition,[2]; at 33.0 µM,-5%
same,growth inhibition,[2]; at 100.0 µM,32%
same,growth inhibition,[3]; at 1.2 µM,-12%
same,growth inhibition,[3]; at 3.7 µM,-15%
same,growth inhibition,[3]; at 11.0 µM,-23%
same,growth inhibition,[3]; at 33.0 µM,-31%
same,growth inhibition,[3]; at 100.0 µM,87% (active)
same,growth inhibition,[4]; at 1.2 µM,-3%
same,growth inhibition,[4]; at 3.7 µM,-4%
same,growth inhibition,[4]; at 11.0 µM,-6%
same,growth inhibition,[4]; at 33.0 µM,0%
same,growth inhibition,[4]; at 100.0 µM,76% (active)
same,growth inhibition,[5]; at 1.2 µM,-4%
same,growth inhibition,[5]; at 3.7 µM,-9%
same,growth inhibition,[5]; [17],2%
same,growth inhibition,[5]; at 11.0 µM,-1%
same,growth inhibition,[5]; at 33.0 µM,4%
same,growth inhibition,[5]; [18],37%
same,growth inhibition,[5]; at 50.0 µM,52.1%
same,growth inhibition,[5]; at 100.0 µM,82% (active)
same,growth inhibition,[6]; at 1.2 µM,-6%
same,growth inhibition,[6]; at 3.7 µM,-8%
same,growth inhibition,[6]; [17],-7%
same,growth inhibition,[6]; at 11.0 µM,-12%
same,growth inhibition,[6]; at 33.0 µM,-4%
same,growth inhibition,[6]; [18],-27%
same,growth inhibition,[6]; at 50.0 µM,-12.1%
same,growth inhibition,[6]; at 100.0 µM,58%
same,growth inhibition,[7]; at 1.2 µM,-2%
same,growth inhibition,[7]; at 3.7 µM,-4%
same,growth inhibition,[7]; at 11.0 µM,-1%
same,growth inhibition,[7]; at 33.0 µM,23%
same,growth inhibition,[7]; at 100.0 µM,96% (active)
same,growth inhibition,[8]; [17],-12%
same,growth inhibition,[8]; [18],23%
same,growth inhibition,[8]; at 50.0 µM,24.3%
same,growth inhibition,[9]; at 1.2 µM,-9%
same,growth inhibition,[9]; at 3.7 µM,-4%
same,growth inhibition,[9]; at 11.0 µM,-10%
same,growth inhibition,[9]; at 33.0 µM,3%
same,growth inhibition,[9]; at 100.0 µM,58%
same,growth inhibition,[10]; [17],-24%
same,growth inhibition,[10]; [18],21%
same,growth inhibition,[10]; at 50.0 µM,65%
same,growth inhibition,[11]; at 1.2 µM,-3%
same,growth inhibition,[11]; at 3.7 µM,3%
same,growth inhibition,[11]; [17],2%
same,growth inhibition,[11]; at 11.0 µM,18%
same,growth inhibition,[11]; at 33.0 µM,48%
same,growth inhibition,[11]; [18],32%
same,growth inhibition,[11]; at 50.0 µM,74% (active)
same,growth inhibition,[11]; at 100.0 µM,74% (active)
same,growth inhibition,[12]; at 1.2 µM,-4%
same,growth inhibition,[12]; at 3.7 µM,-4%
same,growth inhibition,[12]; at 11.0 µM,-6%
same,growth inhibition,[12]; at 33.0 µM,3%
same,growth inhibition,[12]; at 100.0 µM,78% (active)
same,growth inhibition,[13]; at 1.2 µM,-2%
same,growth inhibition,[13]; at 3.7 µM,-3%
same,growth inhibition,[13]; at 11.0 µM,-5%
same,growth inhibition,[13]; at 33.0 µM,-23%
same,growth inhibition,[13]; at 100.0 µM,62%
same,growth inhibition,[14]; at 1.2 µM,-4%
same,growth inhibition,[14]; at 3.7 µM,-5%
same,growth inhibition,[14]; at 11.0 µM,-4%
same,growth inhibition,[14]; at 33.0 µM,16%
same,growth inhibition,[14]; at 100.0 µM,93% (active)
same,growth inhibition,[15]; [17],-9%
same,growth inhibition,[15]; [18],63%
same,growth inhibition,[15]; at 50.0 µM,83.5% (active)
same,growth inhibition,[16]; at 1.2 µM,-12%
same,growth inhibition,[16]; at 3.7 µM,-10%
same,growth inhibition,[16]; at 11.0 µM,-8%
same,growth inhibition,[16]; at 33.0 µM,2%
same,growth inhibition,[16]; at 100.0 µM,85% (active)
